Screening results from PubChem.
Kir21 inh = blocks the mouse Kir2.1 inward-rectifier potassium channel; actives 0.85% (n = 310,000); B-score at 10 µM; P35561; AID 1672; HEK293-Kir2.1, FluxOR thallium flux fluorescence; hits give low values;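 active means fluorescence ratio B-score at or below minus 3 SD of library scores, with starting-brightness B-score within 2 SD, cut at about -4.2 in these data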;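 further: channel flux triggered by added potassium and thallium sulfate stimulus; B-score of peak minus minimum fluorescence over baseline after thallium stimulus; more negative B-score means stronger Kir2.1 block with less thallium influx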
PfM18AAP inh-1 = PfM18AAP enzyme inhibition; recombinant PfM18AAP, H-Glu-NHMec fluorogenic cleavage; inhibition, % at 7.35 µM; AID 1822; actives 1.2% (n = 290,000);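 active means inhibition above the campaign mean inhibition over all tested compounds plus 3 SD, cut at about 28% in these data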
DNA FID counter = displaces DNA intercalator in HCV helicase counter-screen; DNA fluorescent intercalator displacement, fluorescence; inhibition, % at 7.9 µM; actives 0.17% (n = 290,000); AID 1845; in the data active means inhibition above about 37%;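 further: higher means more ethidium bromide displaced from hairpin DNA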
Rce1 inh = inhibitors of yeast Ras-converting enzyme | Q03530 | yeast membranes, quenched prenylated peptide cleavage fluorescence | calls only | actives 0.27% (n = 290,000) | AID 2563;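 active means fall in fluorescence gain of 50% or more versus controls, with final raw signal at or below 3038400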
Target sequence (Q03530 whole entry, looked up): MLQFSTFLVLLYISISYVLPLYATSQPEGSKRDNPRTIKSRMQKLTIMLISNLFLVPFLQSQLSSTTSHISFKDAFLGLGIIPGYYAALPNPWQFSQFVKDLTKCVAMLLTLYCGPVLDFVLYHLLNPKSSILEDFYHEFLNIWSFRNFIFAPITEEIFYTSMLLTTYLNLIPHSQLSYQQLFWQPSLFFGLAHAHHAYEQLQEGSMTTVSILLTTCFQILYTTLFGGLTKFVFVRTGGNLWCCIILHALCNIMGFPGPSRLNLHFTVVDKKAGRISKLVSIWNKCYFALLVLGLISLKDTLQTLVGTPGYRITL
hERG inh = hERG (human) inhibition as Kir2.1 counter-screen | shares compounds with Kir21 inh | hERG-expressing cells, thallium flux | inhibition, % at 10 µM | actives 20% (n = 320) | AID 2236;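 further: host cells are CHO cells stably expressing hERG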
KCNK9 inh = human KCNK9 off-target activity of Kir2.1 blockers | shares compounds with Kir21 inh | KCNK9-expressing cells, ion flux inhibition | inhibition, % at 10 µM | actives 5% (n = 320)
Kir21 ephys inh = inhibitors of mouse Kir2.1 potassium channel; shares compounds with Kir21 inh; actives 71% (n = 320); inhibition, % at 25 µM; Kir2.1 cells, automated patch-clamp current inhibition
PfM18AAP inh-2 = confirmation of Plasmodium falciparum M18 aspartyl aminopeptidase inhibitors; inhibition, % at 7.35 µM; recombinant PfM18AAP, H-Glu-NHMec fluorogenic cleavage; shares compounds with PfM18AAP inh-1; actives 28% (n = 2,400);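 active means mean inhibition over replicate wells above the hit cutoff set for the earlier primary screen, cut at about 29% in these data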
CTSL1 counter = counter-screen for PFM18AAP inhibitors: confirmation of human cathepsin L inhibitors; purified cathepsin L1, Z-Leu-Arg-MCA fluorescence; inhibition, % at 5.96 µM; 2,400 tested, under 10 active; shares compounds with PfM18AAP inh-1;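 active means average inhibition across replicates above the hit cutoff set in the earlier primary screen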
Large screens that a line does not name were inactive (follow-up assays come after a bar, where shown). Sampled rows, rich in hits. Any-hit rate of the full collection: about 2.3%. Unless noted, how the calls were made is not given here.

O=C(C[n+]1cc(-c2ccccc2)n2c1CCC2)OCc1ccccc1	none
Cc1ccc(NC(=O)N2CCCCCC2)cc1C	none
Cn1c(=O)n(C)c2cc(N3CCOCC3)c(NC(=O)c3cccc(Cl)c3)cc21	none
Nc1c(/C=C2/C=CC(=O)C(O)=C2)c(=O)nc2sc(CC(=O)N3CCCCC3)nn12	PfM18AAP inh-1 63.7
COCCNC(=S)Nc1ccc2nc(N3CCN(C)CC3)cc(C)c2c1	none
COc1ccc(C2=NOC(C(=O)N(C)Cc3ccccc3)C2)cc1 (configuration not stated)	none (no result: Rce1 inh)
COc1cc(OC)c(C(=O)NCCCN2CCOCC2)cc1OC	PfM18AAP inh-1 57 | PfM18AAP inh-2 inactive | CTSL1 counter inactive
O=C1CCCC/C1=C\Nc1ccc(C(=O)O)c(O)c1	PfM18AAP inh-1 33 | PfM18AAP inh-2 inactive | CTSL1 counter inactive
C[C@]12CC[C@@H]3c4ccc(O)cc4CC[C@H]3[C@@H]1CC[C@@H]2O	none
CC(O)CNc1nc2ccccc2n1-c1ncnc2sc3c(c12)CCC3 (configuration not stated)	Kir21 inh -7.62
CC(C)(C)C(=O)/C=C/Nc1ccccc1O	PfM18AAP inh-1 42 | PfM18AAP inh-2 inactive | CTSL1 counter inactive
O=C1CC(N2CCN(c3ccc(O)cc3)CC2)C(=O)N1c1ccc2c(c1)OCO2 (configuration not stated)	PfM18AAP inh-1 32 | PfM18AAP inh-2 inactive | CTSL1 counter inactive
COc1cccc(CNC(=O)C2Cc3ccccc3CN2C(C)=O)c1 (configuration not stated)	none
Nc1nc(Nc2cccc(Cl)c2)n[nH]1	PfM18AAP inh-1 43 | PfM18AAP inh-2 inactive | CTSL1 counter inactive
COc1cc(NS(=O)(=O)c2ccc(Nc3nc(-c4ccccc4)cs3)cc2)nc(OC)n1	none | hERG inh inactive | KCNK9 inh inactive | Kir21 ephys inh inactive
CC1CN(CC(=O)Nc2nc3ccccc3s2)CC(C)O1 (configuration not stated)	none
O=C(CNC(=O)c1sc2ccccc2c1Cl)NCc1ccc(F)cc1	none (no result: PfM18AAP inh-1, DNA FID counter)
Nc1nc(Nc2ccc(Cl)cc2)n[nH]1	PfM18AAP inh-1 32 | PfM18AAP inh-2 inactive | CTSL1 counter inactive
Cc1cc2nc3ccc(=[N+](C)C)cc-3sc2cc1N	PfM18AAP inh-1 36, DNA FID counter 104 | PfM18AAP inh-2 inactive | CTSL1 counter inactive
Cc1cc(NC(=O)CSC2=NS(=O)(=O)c3ccccc3N2)no1	none (no result: PfM18AAP inh-1, DNA FID counter)
OC(CNC1CCCC1)COc1ccc(-c2ccccc2)cc1 (configuration not stated)	none
Nc1nc(Nc2ccccc2)n[nH]1	PfM18AAP inh-1 45 | PfM18AAP inh-2 inactive | CTSL1 counter inactive
Nc1c(C=C2C=CC(=O)C=C2)c(=O)nc2sc(CC(=O)N3CCCCC3)nn12	none
CC(C)(C)c1cc(C(=O)N/N=C/c2ccc(-c3ccccc3[N+](=O)[O-])o2)n[nH]1	PfM18AAP inh-1 48 | PfM18AAP inh-2 inactive | CTSL1 counter inactive
Cc1c(Cl)cccc1-n1c(-c2cccnc2)n[nH]c1=S	PfM18AAP inh-1 31
O=C(O)CCCN1C(=O)/C(=C/C=C/c2ccco2)SC1=S	none
S=C(NCCCN1CCOCC1)NCCCN1CCOCC1	PfM18AAP inh-1 39 | PfM18AAP inh-2 inactive | CTSL1 counter inactive
Nc1nc(N2CCN(c3ccc(Cl)cc3)CC2)n[nH]1	none
COCCOC(=O)c1c(C)n(C)c2ccc(OC(=O)c3c(OC)cccc3OC)cc12	PfM18AAP inh-1 36 | PfM18AAP inh-2 inactive | CTSL1 counter inactive
O=C(CN(Cc1ccccc1)C(=O)CNS(=O)(=O)c1ccc(F)cc1)NCc1ccco1	none
COc1ccc(/C=N/Nc2ncnc3c2[nH]c2ccccc23)c(OC)c1OC	PfM18AAP inh-1 36 | PfM18AAP inh-2 inactive | CTSL1 counter inactive
O=C(Cn1cccc1C(=O)c1ccccc1)NCCCN1CCOCC1	none
CCOc1ccc(C(C)NC(=S)NCc2ccc(F)cc2)cc1 (configuration not stated)	none
CS(=O)(=O)c1ccccc1-c1nnc(NC(=O)Cc2ccccc2)o1	none
